# Compound activity: PubChem, National Center for Advancing Translational Sciences (NCATS)
# GoLoco inh red: blocks human Gai1 binding to RGS12 GoLoco peptide, red readout; P63096; Gai1:RGS12 GoLoco peptide FP, rhodamine, 10 min; Potency, µM (doses to about 61.6 µM), without a hit: at the highest dose activity, negative = inhibition, actives largely listed as inhibitors; hit rate 0.44% among 230,000; active = well fitted inhibition curve with a large enough effect, not every such curve was filed as active; inactive = no such curve, though single readings can be large or run the other way; note: potency is the fitted concentration of half-maximal effect; % is set by controls: 0 for no effect and ±100 for the full control effect; nearly all actives have a fitted effect of over 30% in size
# HPGD block: inhibitors of human 15-hydroxyprostaglandin dehydrogenase (HPGD) | AID 894 | Potency, µM, for inactives: at the highest dose activity change, negative = inhibition, most hits filed as inhibitors | purified HPGD, NADH fluorescence kinetic, PGE2 substrate | hit rate 4.3% among 150,000; active = well fitted inhibition curve with a large enough effect, not every such curve was filed as active; inconclusive = small, poorly fitted or top-dose-only effect, or another doubt; inactive = no such curve, though single readings can be large or run the other way; note: potency is the fitted concentration of half-maximal effect; % is set by controls: 0 for no effect and ±100 for the full control effect
# Target sequence (P15428 whole entry, looked up): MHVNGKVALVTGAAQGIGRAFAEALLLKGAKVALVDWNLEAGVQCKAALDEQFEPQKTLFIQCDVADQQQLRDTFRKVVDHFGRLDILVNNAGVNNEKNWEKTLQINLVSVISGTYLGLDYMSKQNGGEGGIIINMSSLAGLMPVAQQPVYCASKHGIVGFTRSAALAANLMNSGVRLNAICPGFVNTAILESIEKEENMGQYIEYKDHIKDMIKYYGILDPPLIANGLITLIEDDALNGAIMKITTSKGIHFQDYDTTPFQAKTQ
#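 NADH formation kinetics: reaction with 30 uM PGE2 and 1 mM NAD+ (final), 20 nM enzyme, Tris-HCl pH 8 with Tween 20, after 15 min compound preincubation at room temperature. Fluorescence change, last versus first of five reads.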
# HTT cytoprotect: cytoprotection in Huntington HTT-Q103 PC12 cell model. PC12 HTT-Q103 induced, cytoprotection, ATP luminescence, 40 h. Potency, µM (top dose mostly 56.4 µM), for the others: cytoprotection (ATP increase), actives largely listed as activators. hit rate 0.14% among 230,000. AID 1471; note: potency is the fitted concentration of half-maximal effect; % of control where 0% means no effect; nearly all actives have a fitted effect of over 45% in size
#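 Stable PC12 Q103-GFP cells in serum-supplemented, phenol red-free DMEM; induction by tebufenozide at 100 nM final; compound dose series; cell viability quantified luminescently from ATP.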
# PNC assembly inh: inhibitors of perinucleolar compartment assembly | PC3M PTB-GFP, PNC prevalence imaging, 16 h; stronger effect = lower value | activity change (PNC), negative = inhibition, % at 10 µM | hit rate 3.1% among 140,000 | AID 2417;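 active = readout at or below -70, meaning at least 70% loss of cells showing the perinucleolar compartment, a nuclear body marking cancer cells; inconclusive = readout between -30 and a set limit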;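 note: plate controls were DMSO wells for no effect and camptothecin positive control wells for full effect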
#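 PC3M cells stably expressing PTB-GFP, 750–1000 cells/well, treated 16 h at 37 °C with compound (23 nl of library stock), in duplicate. After paraformaldehyde fixation and Hoechst stain, imaged at 20x; PNC prevalence scored by image analysis.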
# ALDH1A1 block: inhibitors of human aldehyde dehydrogenase 1A1; Purified ALDH1A1, NADH fluorescence, propionaldehyde substrate; Potency, µM (highest dose often 75.3 µM), for inactives: at the highest dose activity, negative = inhibition, usual class: inhibitors; hit rate 7.3% among 220,000; AID 1030; active = well fitted inhibition curve with a large enough effect, not every such curve was filed as active; inconclusive = small, poorly fitted or top-dose-only effect, or another doubt; inactive = no such curve, though single readings can be large or run the other way;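 note: potency is the fitted concentration of half-maximal effect; plate controls were no enzyme wells and a reference inhibitor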
# Target sequence (P00352 whole entry, looked up): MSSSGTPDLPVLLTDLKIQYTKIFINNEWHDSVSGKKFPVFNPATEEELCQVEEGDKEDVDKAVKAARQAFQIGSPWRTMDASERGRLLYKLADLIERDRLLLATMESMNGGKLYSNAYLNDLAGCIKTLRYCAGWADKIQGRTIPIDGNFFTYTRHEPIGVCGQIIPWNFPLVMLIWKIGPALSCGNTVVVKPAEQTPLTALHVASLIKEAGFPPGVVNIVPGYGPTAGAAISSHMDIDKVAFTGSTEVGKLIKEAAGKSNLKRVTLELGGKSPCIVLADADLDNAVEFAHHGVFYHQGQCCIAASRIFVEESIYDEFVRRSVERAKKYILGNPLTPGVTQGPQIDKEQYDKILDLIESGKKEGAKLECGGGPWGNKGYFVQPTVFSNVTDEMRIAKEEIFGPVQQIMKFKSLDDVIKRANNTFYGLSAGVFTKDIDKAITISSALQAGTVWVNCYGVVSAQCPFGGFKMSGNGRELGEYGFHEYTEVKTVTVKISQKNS
# HTT aggregate: reduces HttQ103-GFP aggregates in PC12 cells; hit rate 1.1% among 220,000; PC12 HttQ103-GFP aggregates, Acumen cytometry, 40 h; Potency, µM (titrated, usually from 46.1 µM), without a hit: top-dose activity change, negative = inhibition, most hits filed as inhibitors; note: potency is the fitted concentration of half-maximal effect; % is set by controls: 0 for no effect and ±100 for the full control effect; nearly all actives have a fitted effect of over 60% in size
#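 Huntingtin Q103 exon 1–GFP aggregates in induced PC12 cells (100 nM tebufenozide) were quantified by cytometry from lysates, with compounds dosed in titration.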
# * = called active by the depositor; ? = inconclusive; nt = no result shown; [ ] = remark or other dose. Rows were chosen to be rich in hits. Some 11% of all compounds tested hit in one or more screens of this group. Unless noted, calls come from the whole dose curve; as a rule, active = well fitted curve in the direction sought with a large enough effect; inconclusive = small, poorly fitted or top-dose-only effect, or another doubt; inactive = no such curve, though single readings can be large; an effect the other way counts as inactive or inconclusive.
SMILES,GoLoco inh red,HPGD block,HTT cytoprotect,PNC assembly inh,ALDH1A1 block,HTT aggregate
CC1CCN(c2ccc(N3C(=O)C4CCCCC4C3=O)cc2[N+](=O)[O-])CC1 (stereo not drawn),4%,-7%,23%[10 µM],64,-12%,26%
Cn1c(=O)c2c(nc(CN3CCN(Cc4ccccc4)CC3)n2Cc2cccc(Cl)c2)n(C)c1=O,-1%,5%,-8%,-16,?,-14%
O=C(O)/C=C\c1c2ccc(=O)c(O)c-2oc2c(O)c(O)ccc12,0.89µM*,2.8µM*,0%[10 µM],nt,3%[13.5 µM],nt
COC(=O)c1ccccc1NC(=O)N1CCN(c2ccc(F)cc2)CC1,10%,nt,18%,nt,-14%,-6%
Nc1cccc(/C=C/c2ccncc2)c1,8%,nt,8%[10 µM],nt,nt,-1%[9.22 µM]
O=C(COC(=O)c1c[nH]c(=O)[nH]c1=O)Nc1ccccc1,1%,nt,-32%,nt,13%,-11%[9.22 µM]
Cc1cc(-c2n[nH]c(=S)n2/N=C/c2ccc(Cl)c([N+](=O)[O-])c2)n[nH]1,8%,7.9µM*,-87%[10 µM],1,14µM*,?
COc1ccc(S(=O)(=O)N2CCOCC2)cc1NC(=O)c1cccc2c(=O)c(C)c(-c3ccccc3)oc12,nt,nt,-26%[10 µM],221,-13%,-5%
c1ccc(-n2c(SCC3CCCCO3)nnc2-c2cccs2)cc1 (stereo not drawn),nt,nt,-1%,2,3%,3%
O=C1CCCN1c1ccc(S(=O)(=O)Oc2cccc(Cl)c2)cc1[N+](=O)[O-],-3%,-20%,-34%,-106*,-11%,-18%
O=C(c1cc(Cl)ccc1Cl)N1CCN(c2ccccn2)CC1,17%,-14%,-2%,26,-7%,-17%
C=CCn1cn[nH]c1=S,9%,nt,9%,nt,-4%,-4%
N#Cc1ccc(C(=O)CSc2nnc(-c3ccc(C(F)(F)F)cn3)s2)cc1,-2%,nt,9%[10 µM],nt,35µM*,11%[9.22 µM]
C=CCc1ccc(OCCCN2CCCC(C)C2)c(OC)c1 (stereo not drawn),-9%,-11%,-10%,?,16µM*,-2%
CN(C)/C=C/c1onc(-c2c(F)cccc2Cl)c1C#N,8%,nt,?,nt,3.5µM*,?
COc1ccc(N2C(=O)CC(Sc3ncccc3C(=O)O)C2=O)cc1 (stereo not drawn),4%,-4%,7%[10 µM],-3,?,3%
COc1ccc(OC)c(NC(=O)C23CCC(C)(C(=O)C2)C3(C)C)c1 (stereo not drawn),-3%,-8%,-13%[0.074 µM],-86*,-12%,21%
Cc1ccc(N=N/C(=C\O)C(=O)c2ccc(Cl)cc2)cc1,11%,nt,-16%[10 µM],nt,13µM*,?
C/C(=N\Nc1ccc(F)cc1F)c1ccc(N2CCOCC2)cc1,-1%,nt,1%[10 µM],nt,16µM*,10%
CCCSc1nc(-n2ncc(C#N)c2N)c2c3c(sc2n1)CCC(C)C3 (stereo not drawn),-2%,?,-32%,38,4µM*,?
CCOC(=O)c1sc2nc(CSc3ccccc3)nc(N3CCCN(C)CC3)c2c1C,-11%,nt,-65%,nt,28µM*,?
COc1cc(OC)cc(-n2nnnc2SCC(=O)NCCc2ccc(OC)c(OC)c2)c1,25%,nt,-13%[10 µM],nt,-3%,6%[9.22 µM]
COc1ccc(-c2nn(-c3ccccc3)cc2/C=N/NC(=O)c2ccc(Br)o2)cc1,8%,?,-40%,-29,?,3.5µM*
O=C(COc1ccccc1)NCc1ccccc1,9%,28µM*,3%,-26,-12%,4%
N#Cc1ccc(-c2ccc(F)cc2)nc1SCC(=O)Nc1sc2c(c1C#N)CCC2,16%,?,-23%,17,25µM*,-5%
SMILES,GoLoco inh red,HPGD block,HTT cytoprotect,PNC assembly inh,ALDH1A1 block,HTT aggregate
COc1cc(NCc2ccc3nc(N)nc(N)c3c2C)cc(OC)c1OC,2%,?,-67%,nt,?,-5%
COCCNC(=O)c1ccc(Cn2c(=S)[nH]c3cc4c(cc3c2=O)OCO4)cc1,12%,13µM*,-22%,?,-1%,25%
CCCc1c(C(=O)Nc2ccc(N3CCOCC3)cc2)cnn1-c1ccccc1,6%,nt,21%[10 µM],nt,3.2µM*,8%[9.22 µM]
CCN1C(=O)c2cccc3c(NC(=O)c4ccc(OC)c(OC)c4)ccc1c23,-11%,-6%,1%[10 µM],?,4.5µM*,6%
Cc1nc(-c2ccc(O)c(O)c2)cs1,-8%,22µM*,-4%[10 µM],?,?,-5%
O=C1CC[C@H](C(=O)O)N1,-15%,nt,-5%,nt,14%,nt
COc1ccccc1C1CCN(C(=O)c2ccco2)CC1,2%,nt,10%[10 µM],nt,nt,25%[9.22 µM]
O=C(c1cc2nc(-c3ccco3)cc(C(F)(F)F)n2n1)N1CCCCCC1,20%,?,-11%,3,?,?
N#CC1=C(N)C(C#N)(C#N)C(c2cccnc2)C2COCC=C12 (stereo not drawn),3%,28µM*,-26%[10 µM],13,4%,-11%
O=C(COC(=O)c1cccnc1Cl)Nc1ccc2c(c1)OCCO2,4%,nt,-33%,nt,-7%,18%
CCOc1ccc(C(=O)N2CCN(Cc3ccccc3)CC2)cc1,4%,-18%,-8%,18,-11%,-16%
CSc1c(C#N)c(N)nc2sc(C(=O)c3ccccc3)c(N)c12,3%,nt,-8%[10 µM],nt,nt,-12%[9.22 µM]
Cc1[nH]c2ccccc2c1C(=O)CN1CCCCC1C (stereo not drawn),40%,-19%,12%,-96*,20µM*,28%[9.22 µM]
O=C(NCc1ccncc1)C(=O)N/N=C/c1cccnc1,-9%,nt,17%[10 µM],nt,7%,10%[9.22 µM]
C/C(CCN1CCCc2nc(C)c(C)cc21)=N\O[C@@H](C)CN1CCCCc2nc(C)c(C)cc21,nt,nt,-41%[10 µM],nt,0%[13.5 µM],nt
Cc1ccccc1OCc1nnc(SCC(=O)Nc2ccc3nc(SCC(=O)NC(C)(C)C)sc3c2)n1C,-9%,-17%,-14%,-13,?,-11%
CC(=O)N1CCC2(CCN(Cc3ccccc3)CC2)CC1,5%,0%,2%,nt,3%,nt
O=C1c2ccccc2-c2c1cccc2C(=O)N1CCN(C(=O)c2ccco2)CC1,-15%,-10%,5%,37,16µM*,28%
CCCOc1ccc(C(=O)CCN2CCCCC2)cc1,-4%,-21%,-29%,-9,0.056µM*,10%
Nc1nc(N)c(CCCCc2ccccc2)c(N)n1,10%[14.2 µM],2%,6%[10 µM],nt,17%[13.5 µM],nt
O=[N+]([O-])c1cc(Cl)c(O)c2ncccc12,-21%,nt,-165%,nt,?,7.9µM*
Oc1ccc(/C=N/N2CCOCC2)c(O)c1O,-16%,nt,-40%,nt,7.1µM*,17%
Cn1nnnc1SCCNS(=O)(=O)c1ccccc1,-1%,-10%,12%,?,-10%,-10%
